Screen size: about 39,000 compounds; about 3,300 (8.5%) were called active. For the sample, actives were picked, then their nearest neighbours and some compounds at random.
These compounds were tested on HepG2 (assay: cytotoxicity call (relative viability < 0.9)). Conditions: 10 µM.

Row | SMILES | cytotoxicity call
1 | COCC#Cc1ccc2c(c1)O[C@@H](CN(C)S(=O)(=O)c1cccc(F)c1)[C@H](C)CN([C@H](C)CO)S2(=O)=O | inactive
2 | Cc1[nH]c(=O)[nH]c(=O)c1S(=O)(=O)N1CCN(c2ccccc2)CC1 | inactive
3 | Cc1ccc(S(=O)(=O)Nc2ccc3c(c2)C(=O)N([C@@H](C)CO)C[C@H](C)[C@@H](CN(C)C(=O)C2CCCCC2)OCCCC[C@H](C)O3)cc1 | inactive
4 | C/C=C(/C)C(=O)O[C@H]1[C@@H](OC(C)=O)[C@@]2(CO)[C@@H](O)C[C@@]3(C)C(=CC[C@H]4[C@@]5(C)CC[C@@H](O[C@H]6O[C@H](C(=O)O)[C@@H](O[C@H]7O[C@@H](CO)[C@@H](O)[C@@H](O)[C@@H]7O)[C@@H](O)[C@@H]6O[C@H]6O[C@@H](CO)[C@@H](O)[C@@H](O)[C@@H]6O)[C@@](C)(CO)[C@@H]5CC[C@]43C)[C@@H]2CC1(C)C | active
5 | Cc1cccc(Nc2ccccc2C(=O)O)c1C | inactive
6 | CO[C@H]1C[C@H](O[C@H]2[C@H](C)O[C@@H](O[C@@H]3/C(C)=C/C[C@@H]4C[C@@H](C[C@]5(C=C[C@H](C)[C@@H](C6CCCCC6)O5)O4)OC(=O)[C@@H]4C=C(C)[C@@H](O)[C@H]5OC/C(=C\C=C\[C@@H]3C)[C@]54O)C[C@@H]2OC)O[C@@H](C)[C@@H]1O | inactive
7 | COC12C(COC(N)=O)C3=C(C(=O)C(C)=C(N)C3=O)N1CC1NC12 (stereo not drawn) | active
8 | C[C@H]1CN([C@@H](C)CO)C(=O)Cc2cc(NC(=O)Nc3ccc(C(F)(F)F)cc3)ccc2O[C@@H]1CN(C)Cc1ccccc1 | inactive
9 | C/C=C/C(=O)c1cc(Cl)ccc1O | inactive
10 | CN1CCN(C(=O)C[C@H]2CC[C@H]3[C@@H](COC[C@H](O)CN3C(=O)C3CCCC3)O2)CC1 | inactive
11 | C[C@@H]1CN([C@@H](C)CO)C(=O)c2cc(NC(=O)Nc3ccccc3)ccc2O[C@H]1CN(C)Cc1ccc(C(F)(F)F)cc1 | inactive
12 | COc1ccc(-c2cc(=O)c3c(OC)c(OC)c(OC)c(OC)c3o2)cc1 | inactive
13 | O=C(CCCCC(=O)N/N=C/[C@H](O)[C@@H](O)[C@H](O)CO)NO | inactive
14 | CN(C)C(=O)C[C@@H]1C=C[C@H](NC(=O)C2CCOCC2)[C@@H](CO)O1 | inactive
15 | NCc1ccc(C(=O)N2CCCCC2)cc1 | inactive
16 | CC1C=CC=CC=CC=CC=CC=CC=CC(OC2OC(C)C(O)C(N)C2O)CC2OC(O)(CC(O)CC(O)C(O)CCC(O)CC(O)CC(=O)OC(C)C(C)C1O)CC(O)C2C(=O)O (stereo not drawn) | inactive

Row | SMILES | cytotoxicity call
17 | O=C(CN1CCOCC1)N[C@@H]1CC[C@H](CCNC(=O)Nc2cc(F)ccc2F)O[C@@H]1CO | inactive
18 | CO[C@H]1/C=C\C=C(/C)C(=O)NC2=CC(=O)C(NCCN(C)C)=C(C[C@@H](C)C[C@H](OC)[C@H](O)[C@@H](C)/C=C(\C)[C@@H]1OC(N)=O)C2=O | active
19 | C[C@@H]1CN([C@H](C)CO)S(=O)(=O)c2ccc(-c3cccc(C(=O)N(C)C)c3)cc2O[C@@H]1CN(C)C(=O)Cc1ccccn1 | inactive
20 | C[C@@H](O[C@H]1OCCN(Cc2n[nH]nc2CN(C)C)[C@H]1c1ccc(F)cc1)c1cc(C(F)(F)F)cc(C(F)(F)F)c1 | active
21 | Cc1cccc(NC(=O)C(C)C)c1 | inactive
22 | Cc1noc(C)c1NC(=O)Nc1ccc2c(c1)C(=O)N([C@H](C)CO)C[C@H](C)[C@H](CN(C)Cc1ccc(C(F)(F)F)cc1)O2 | inactive
23 | CC[C@H](C)[C@H]1O[C@]2(C=C[C@@H]1C)C[C@@H]1C[C@@H](C/C=C(\C)[C@@H](O[C@H]3C[C@H](OC)[C@@H](O[C@H]4C[C@H](OC)[C@@H](NC(C)=O)[C@H](C)O4)[C@H](C)O3)[C@@H](C)/C=C/C=C3\CO[C@@H]4[C@H](O)C(C)=C[C@@H](C(=O)O1)[C@]34O)O2 | active
24 | CC(C)N1C[C@H](C)[C@@H](CN(C)Cc2ccc(Oc3ccccc3)cc2)Oc2c(C(=O)Nc3ccncc3)cccc2C1=O | inactive
25 | CC(=O)O.N=C(N)NN=Cc1c(Cl)cccc1Cl | inactive
26 | C[C@@H]1CN([C@H](C)CO)S(=O)(=O)c2ccc(C#Cc3cccnc3)cc2O[C@@H]1CN(C)C(=O)CN(C)C | inactive
27 | CCCNC(=O)N1C[C@@H](O)COC[C@H]2O[C@H](CC(=O)N3CCN(C)CC3)CC[C@@H]21 | inactive
28 | COc1ccc(S(=O)(=O)N(C)C[C@H]2OCCCC[C@H](C)Oc3ccc(NC(=O)Nc4ccccc4)cc3C(=O)N([C@@H](C)CO)C[C@@H]2C)cc1 | inactive
29 | C[C@H]1CN([C@@H](C)CO)C(=O)Cc2cc(NC(=O)CCCCCC(=O)Nc3ccccc3N)ccc2O[C@H]1CN(C)Cc1ccc(-c2ccccc2)cc1 | active
30 | CC(C)NC(=O)Nc1ccc2c(c1)CC(=O)N([C@@H](C)CO)C[C@H](C)[C@@H](CN(C)S(=O)(=O)c1ccc(Cl)cc1)O2 | inactive
31 | Cc1ccc(NC(=N)N=C(N)N)c(C)c1 | inactive
